According to PubChem BioAssay:
For some assays here: Potency and affinity values are given separately. Calls of active or inactive are those of the source. Unless noted, the rule behind the calls is not given here.

Assays:
[1] = antimalarial activity against Dd2 strain (AID 2302;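 active = growth inhibition above 50% at the single 2 µM test dose, taken to imply half-maximal potency below 2 µM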;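 note: 0% = DMSO untreated growth and 100% = chloroquine plus artemisinin killed control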); settings: P. falciparum Dd2 in RBCs, LDH growth readout, 72 h; at 2 µM; active compounds read high
[2] = HepG2 cytotoxicity, primary screen, cytotoxicity control for P. falciparum antimalarial project, cell-based, ATP luminescence (AID 2303;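 active = inhibition above 50%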;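 note: 0% = DMSO wells and 100% = digitonin-killed cells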); settings: HepG2 viability, 24-48 h, at 10 µM, active compounds read high
[3] = target: L-lactate dehydrogenase (Plasmodium falciparum (isolate CDC / Honduras)) (UniProt Q27743); test: PfLDH activity inhibition – cell lysate, 3D7 strain, counter-screen for P. falciparum growth inhibition project (AID 2304);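 note: 0% = vehicle and 100% = reference inhibitor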; settings: P. falciparum 3D7 crude extract, LDH APAD/NBT absorbance; at 2 µM; active compounds read high
[4] = inhibition of 3D7 malaria parasite growth – strain 3D7 (AID 2306);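 note: 0% = DMSO wells and 100% = chloroquine plus artemisinin control wells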; settings: P. falciparum 3D7 erythrocytic growth, LDH absorbance, 72 h; at 2 µM; active compounds read high
[5] = target: Calcium-dependent protein kinase 1 (Plasmodium falciparum (isolate 3D7)) (UniProt P62344); test: PfCDPK1 kinase inhibitors, biochemical, TCAMS library (AID 1159585; cut-off not given, nearly all actives have IC50 up to about 0.98 µM;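 note: inhibitors leave more ATP so luminescence rises with inhibition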); settings: recombinant PfCDPK1, Kinase-Glo ATP depletion luminescence
[6] = target: Plasmodium falciparum protein kinase 6 (PK6, PF3D7_1337100) (UniProt Q8IDW1); test: PfPK6 kinase inhibitors, biochemical, TCAMS library (AID 1159586); settings: recombinant PfPK6, Kinase-Glo ATP depletion luminescence
[7] = target: Protein kinase 7 (PK7), Plasmodium falciparum 3D7 (PF3D7_0213400) (UniProt Q7YTF7); test: inhibition of Plasmodium PK7 catalytic activity – biochemical, TCAMS antimalarial set, Kinase-Glo luminescence (AID 1159587); settings: recombinant PfPK7, Kinase-Glo ATP depletion luminescence
[8] = target: Calcium-dependent protein kinase 4 (Plasmodium falciparum (isolate 3D7)) (UniProt Q8IBS5); test: PfCDPK4 kinase inhibitors, biochemical, TCAMS library (AID 1159588; cut-off not given, nearly all actives have IC50 up to about 0.91 µM); settings: recombinant PfCDPK4, Kinase-Glo ATP depletion luminescence
Chain of Calcium-dependent protein kinase 4 (Plasmodium falciparum (isolate 3D7)) (Q8IBS5 whole entry, looked up): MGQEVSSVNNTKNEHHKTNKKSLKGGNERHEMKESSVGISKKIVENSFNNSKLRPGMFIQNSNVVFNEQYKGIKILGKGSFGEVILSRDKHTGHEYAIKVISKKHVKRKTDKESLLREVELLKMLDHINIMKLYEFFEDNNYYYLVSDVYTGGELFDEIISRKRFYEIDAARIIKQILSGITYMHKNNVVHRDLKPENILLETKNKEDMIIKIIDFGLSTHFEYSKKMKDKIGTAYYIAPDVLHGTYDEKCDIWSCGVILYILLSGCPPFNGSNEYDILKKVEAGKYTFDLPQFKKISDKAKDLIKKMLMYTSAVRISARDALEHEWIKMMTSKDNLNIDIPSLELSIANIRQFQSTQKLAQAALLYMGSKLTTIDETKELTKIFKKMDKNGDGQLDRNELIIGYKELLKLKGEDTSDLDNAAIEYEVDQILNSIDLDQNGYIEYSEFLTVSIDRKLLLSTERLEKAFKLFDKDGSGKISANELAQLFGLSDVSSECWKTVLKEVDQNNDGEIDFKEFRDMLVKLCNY

Chain of L-lactate dehydrogenase (Plasmodium falciparum (isolate CDC / Honduras)) (Q27743 whole entry, looked up): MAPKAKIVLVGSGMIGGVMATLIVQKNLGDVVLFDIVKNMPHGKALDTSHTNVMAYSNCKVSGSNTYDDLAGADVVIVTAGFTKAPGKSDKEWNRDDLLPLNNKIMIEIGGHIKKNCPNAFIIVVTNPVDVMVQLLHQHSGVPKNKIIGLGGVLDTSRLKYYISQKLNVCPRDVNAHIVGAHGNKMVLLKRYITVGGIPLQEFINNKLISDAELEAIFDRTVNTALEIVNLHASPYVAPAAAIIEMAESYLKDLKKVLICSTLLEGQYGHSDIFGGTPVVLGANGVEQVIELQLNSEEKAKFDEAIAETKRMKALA
Chain of Calcium-dependent protein kinase 1 (Plasmodium falciparum (isolate 3D7)) (P62344 whole entry, looked up): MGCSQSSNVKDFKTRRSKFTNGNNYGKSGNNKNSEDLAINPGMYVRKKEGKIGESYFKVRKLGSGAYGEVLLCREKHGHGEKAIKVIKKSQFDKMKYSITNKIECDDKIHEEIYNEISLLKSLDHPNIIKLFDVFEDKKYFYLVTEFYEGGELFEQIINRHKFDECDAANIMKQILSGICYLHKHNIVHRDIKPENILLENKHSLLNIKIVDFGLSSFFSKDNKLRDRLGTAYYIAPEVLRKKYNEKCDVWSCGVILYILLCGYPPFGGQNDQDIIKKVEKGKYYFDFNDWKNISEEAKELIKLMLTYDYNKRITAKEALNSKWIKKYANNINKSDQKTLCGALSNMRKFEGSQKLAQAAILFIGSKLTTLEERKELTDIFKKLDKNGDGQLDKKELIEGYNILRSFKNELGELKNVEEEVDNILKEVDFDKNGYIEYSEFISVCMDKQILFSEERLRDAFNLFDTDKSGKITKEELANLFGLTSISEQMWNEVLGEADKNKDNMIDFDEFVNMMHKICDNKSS
Chain of Plasmodium falciparum protein kinase 6 (PK6, PF3D7_1337100) (Q8IDW1 1-305): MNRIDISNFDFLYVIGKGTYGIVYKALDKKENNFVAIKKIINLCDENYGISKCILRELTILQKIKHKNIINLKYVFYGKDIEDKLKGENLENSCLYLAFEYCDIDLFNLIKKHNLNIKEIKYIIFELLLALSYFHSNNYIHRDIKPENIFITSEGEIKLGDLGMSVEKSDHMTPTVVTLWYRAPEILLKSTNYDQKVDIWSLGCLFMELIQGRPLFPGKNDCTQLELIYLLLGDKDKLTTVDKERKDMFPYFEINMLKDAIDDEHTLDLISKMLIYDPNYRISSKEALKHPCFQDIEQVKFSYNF
Chain of Protein kinase 7 (PK7), Plasmodium falciparum 3D7 (PF3D7_0213400) (Q7YTF7 1-343): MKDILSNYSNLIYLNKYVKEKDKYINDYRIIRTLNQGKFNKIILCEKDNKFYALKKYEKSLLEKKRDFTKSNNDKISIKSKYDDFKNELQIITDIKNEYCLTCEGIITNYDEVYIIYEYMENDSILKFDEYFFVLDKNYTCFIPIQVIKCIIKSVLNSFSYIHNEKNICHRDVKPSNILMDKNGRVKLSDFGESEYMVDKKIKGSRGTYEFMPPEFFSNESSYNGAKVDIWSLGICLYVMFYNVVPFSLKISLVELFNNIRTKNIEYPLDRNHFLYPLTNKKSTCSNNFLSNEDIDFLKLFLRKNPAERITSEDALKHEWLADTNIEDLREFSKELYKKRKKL

O=C(NCc1cccc(F)c1)c1ccc(O)c(-c2cc(Cl)cc(Cl)c2)c1
inactive: inhibition [2] 0% | inhibition [3] 1% | outcome [5] | outcome [6] | outcome [7] | outcome [8]
active: growth inhibition [1] 99% | growth inhibition [4] 99%

CC(C)(C)c1ccc(CNC(=O)c2cc(CNC3CCNC3)ccc2O)cc1 (stereo not given)
active: growth inhibition [4] 94%
inactive: growth inhibition [1] 1% | inhibition [2] 0% | inhibition [3] -6% | outcome [5] | outcome [6] | outcome [7] | outcome [8]

N#Cc1cccc(C(=O)Nc2cccc(-c3cccc(CN4CCNCC4)c3)c2)c1
inactive: growth inhibition [1] 10% | inhibition [2] 37% | inhibition [3] -3% | outcome [5] | outcome [6] | outcome [7] | outcome [8]
active: growth inhibition [4] 89%

O=C(c1ccc(-c2ccc(-c3nc4ccc(F)cc4[nH]3)cc2)cc1)N1CCCCC1CN1CCC(O)C1 (stereo not given)
active: growth inhibition [1] 100% | growth inhibition [4] 90%
inactive: inhibition [2] 24% | inhibition [3] -1% | outcome [5] | outcome [6] | outcome [7] | outcome [8]

CCNC[C@@H](O)[C@H](Cc1ccccc1)NC(=O)c1cc2c3c(c1)c(CC)cn3CCS(=O)(=O)N2C
inactive: inhibition [2] 0% | inhibition [3] -4% | outcome [5] | outcome [6] | outcome [7] | outcome [8]
active: growth inhibition [1] 65% | growth inhibition [4] 99%

CC(=O)Nc1nnc(SCc2c(C)cc(C(C)(C)C)cc2C)s1
inactive: inhibition [2] 3% | inhibition [3] -4% | outcome [5] | outcome [6] | outcome [7] | outcome [8]
active: growth inhibition [1] 91% | growth inhibition [4] 98%

CC1(C)C=C(c2ccncc2)c2cc(Cl)ccc2O1
active: growth inhibition [4] 97%
inactive: growth inhibition [1] 22% | inhibition [2] -4% | inhibition [3] 1% | outcome [5] | outcome [6] | outcome [7] | outcome [8]

CN(C)CCCNc1c2ccccc2nc2ccccc12
inactive: growth inhibition [1] 4% | inhibition [2] 31% | inhibition [3] -3% | outcome [5] | outcome [6] | outcome [7] | outcome [8]
active: growth inhibition [4] 91%

O=C(NCCN1CCOCC1)c1ccc(CNC(=O)c2ccc(O)c(-c3ccc(Cl)c(Cl)c3)c2)cc1
inactive: inhibition [2] 3% | inhibition [3] -1% | outcome [5] | outcome [6] | outcome [7] | outcome [8]
active: growth inhibition [1] 55% | growth inhibition [4] 87%

Cc1cc(N[C@@H](CC(C)C)C(=O)NCCOc2ccccc2)nc(NCCc2ccccc2)n1
inactive: growth inhibition [1] 29% | inhibition [2] 13% | inhibition [3] -1% | outcome [5] | outcome [6] | outcome [7] | outcome [8]
active: growth inhibition [4] 94%
